Screens as filed in PubChem.
A selection: hits, their analogues and other compounds. The true share with any hit is near 19%.
DT40 TDP1 no CPT: qHTS for Inhibitors of human tyrosyl-DNA phosphodiesterase 1 (TDP1): qHTS in cells in absence of CPT. Potency, µM (highest dose often 46.2 µM), for inactives: at the top dose activity change, negative = growth inhibition, hits mostly inhibitors. DT40 Tdp1-/- hTDP1 cells, no CPT, ATP luminescence, 48 h. AID 686978, 2013. 15% of 420,000 active; also: nearly all actives have a fitted effect of over 55% in size
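Stably hTDP1-transfected Tdp1-null chicken DT40 cells were treated with library compounds minus camptothecin and grown for at least 48 hr at 37 °C, after which cellular ATP was quantified by luminescence.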
KB-V1 cytotox: qHTS assay for MDR1-selective chemotherapeutics: Primary screen using the drug-selected MDR subline cells KB-V1. Potency, µM (titrated, usually from 46.1 µM), hits mostly cytotoxic. KB-V1 MDR cells viability, CellTiter-Glo, 72 h. AID 1347076, 2019. 3.4% of 400,000 active; also: nearly all actives have a fitted effect of over 60% in size
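KB-V1 MDR subline cells in DMEM (phenol-red free, 10% FBS) exposed to compounds in qHTS concentration series for 72 h at 37 degrees C. Viability read by CellTiter-Glo luminescence; concentration-effect curves fitted after normalization and correction.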
TDP1 cell CPT: qHTS for Inhibitors of human tyrosyl-DNA phosphodiesterase 1 (TDP1): qHTS in cells in presence of CPT; chicken DT40 Tdp1-/-;hTDP1 cells + 20 nM CPT, ATP luminescence, 48 h; AID 686979, 2013; Potency, µM (doses to about 46.2 µM), for inactives: at the highest dose activity change, negative = growth inhibition, actives largely listed as inhibitors; 12% of 420,000 active; also: nearly all actives have a fitted effect of over 55% in size
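Chicken DT40 Tdp1-/- cells complemented with human TDP1, 400 cells/well, exposed to compounds plus 20 nM camptothecin for at least 48 h at 37 C; viability read as ATP content by CellTiter-Glo luminescence.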
HT1080-NT tox: qHTS for induction of synthetic lethality in tumor cells producing 2HG: qHTS for the HT-1080-NT fibrosarcoma cell line | AID 686970, 2013 | Potency, µM (doses to about 46.1 µM), for the others: at the highest dose activity, negative = less viability, hits mostly cytotoxic | HT-1080-NT fibrosarcoma viability, CellTiter-Glo ATP luminescence, 48 h | 1.6% of 360,000 active;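 also: NT is the 2HG producing partner of a matched IDH1 knockdown line; 0% = DMSO-treated cells and -100% = media-only wells without cells; nearly all actives have a fitted effect of over 55% in size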
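Toxicity toward the 2HG-producing NT line was scored as %Activity, normalised to DMSO and no-cell wells, from CellTiter-Glo luminescence after 48 hours' treatment.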
HT1080 IDH1KD tx: qHTS for induction of synthetic lethality in tumor cells producing 2HG: qHTS for the HT-1080-IDH1KD cell line; 2% of 360,000 active; HT-1080 IDH1 knockdown viability, ATP luminescence, 48 h; Potency, µM (titrated, usually from 46.1 µM), inactives show at the top dose activity, negative = toxicity, actives largely listed as cytotoxic; AID 686971, 2013;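 also: 0% = DMSO wells and -100% = cell-free medium wells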
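CellTiter-Glo luminescence after 48 h compound exposure at 37 degrees C of IDH1-knockdown HT-1080 cells in 5% FBS RPMI. %Activity scaled between DMSO wells and cell-free media wells, with curves fitted and assigned curve classes.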
KB-3-1 tox: qHTS assay for MDR1-selective chemotherapeutics: Primary screen using the parental adenocarcinoma cell KB-3-1 | KB-3-1 viability, CellTiter-Glo ATP luminescence, 72 h | 1.4% of 400,000 active | Potency, µM (series often up to 46.1 µM), hits mostly cytotoxic; also: nearly all actives have a fitted effect of over 60% in size
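Luminescent ATP read-out (CellTiter-Glo) measures survival of drug-naive KB-3-1 cells after 72 h compound exposure at 37 °C. Titration series was screened from lowest to highest concentration, with DMSO vehicle plates as background controls.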
The depositor's hits bear a star; i = inactive; ? = inconclusive; nt = no result given; [ ] = remark or other dose. Calls follow the shape of the dose curve; as a rule, active = well fitted curve in the direction sought with a large enough effect; inconclusive = small, poorly fitted or top-dose-only effect, or another doubt; inactive = no such curve, though single readings can be large; an effect the other way counts as inactive or inconclusive. Unless noted, % is scaled to controls: 0 for no effect and ±100 for the full control effect; potency is read from the fitted curve at half-maximal effect.

SMILES	DT40 TDP1 no CPT	KB-V1 cytotox	TDP1 cell CPT	HT1080-NT tox	HT1080 IDH1KD tx	KB-3-1 tox
CN(C(=O)c1cccc(NC(=O)C2CCCN(C(=O)OC(C)(C)C)C2)c1)C1CCC1 (configuration not stated)	16µM*	i	21µM*	-5%	-4%	?
CC(=O)C[n+]1cccc(Br)c1	0%	i	6%	nt	nt	i
C(=N\Nc1ccc2ccccc2n1)/c1ccc2c(c1)OCCO2	?	18µM*	?	-8%	-8%	i
COc1cccc(C=Nc2cccc3c(=O)[nH][nH]c(=O)c23)c1O	-4%	i	-15%	18%	25%	i
O=C(Nc1ccc(F)cc1)C(Sc1nnc2ccccn12)c1ccccc1 (configuration not stated)	?	5.8µM*	-20%	8%	1%	i
CC(=O)c1ccc(N2CCN(C(C)C(=O)NC3CCCc4ccccc43)CC2)cc1 (configuration not stated)	?	9.2µM*	?	-9%	1%	21µM*
Nc1nc(NCc2cccc(Cl)c2)c2[nH]cnc2n1	?	i	?	nt	nt	i
COc1cccc(NC(=O)c2ccccc2OCC(=O)Nc2ccc(Br)cc2)c1	?	i	?	nt	nt	i
CCN(CC)S(=O)(=O)c1ccc(NCC2COc3ccccc3O2)c([N+](=O)[O-])c1 (configuration not stated)	23µM*	i	16µM*	-2%	-1%	i
O=C(Nc1ccc(Cl)cc1)c1cccc(N2C(=O)C3C4CCC(C4)C3C2=O)c1 (configuration not stated)	15µM*	8.2µM*	?	-6%	-4%	?
COc1cccc(NC(=O)Cn2c(=O)n(-c3cccc(OC)c3)c(=O)c3c4c(sc32)CCCC4)c1	18µM*	i	13µM*	nt	nt	i
CCn1c2ccccc2c2cc(/C=N/NC(=O)c3cccc(C)c3)ccc21	18µM*	5.8µM*	29µM*	-4%	?	?
O=C(CN1CCN(S(=O)(=O)c2cccc(Br)c2)CC1)N1CCCCC1	-21%	i	-25%	4%	-4%	i
CCc1ccccc1NC(=O)C1CCN(S(=O)(=O)c2cn(C)cn2)CC1	-9%	nt	-1%	nt	nt	nt
COc1ccc(C2CC(=O)N(Cc3cccc(C)c3)c3c2c(C)nn3-c2nc(C)cc(C)n2)c(OC)c1 (configuration not stated)	?	i	?	nt	nt	i
CCc1cc2c(cc3c(=O)n(CC(=O)N4CCC(C)CC4)nc(CC)n32)s1	?	nt	16µM*	nt	nt	nt
O=C(COc1ccccc1C(=O)Nc1cccc([N+](=O)[O-])c1)Nc1ccc(Br)cc1	16µM*	?	7.9µM*	nt	nt	?
NC(=O)CCCn1c(C(=O)c2ccc(Cl)cc2)c2ccc(C(F)(F)F)cc2[n+]1[O-]	-25%	i	-3%	?	0%	?
O=C(CSc1cccc[n+]1[O-])Nc1cc(Cl)ccc1[N+](=O)[O-]	?	i	?	1%	14%	i
Cc1cc(C)nc(NS(=O)(=O)c2ccc(NC(=O)c3ccccc3O)cc2)n1	-3%	i	-11%	nt	nt	i
CCOC(=O)c1c(NC(=O)CN2CCN(c3ccc(Cl)cc3)CC2)sc(C)c1C	?	i	?	0%	28%	i
COc1ccc(C(=O)CSC2=C(C#N)C3(CCCCC3)C(C#N)=C(N)N2)cc1	16µM*	i	?	0%	?	i
Cn1c(=O)c2c(nc(NCCCO)n2Cc2cccc(C(F)(F)F)c2)n(C)c1=O	15µM*	i	18µM*	2%	0%	i
CCOc1ccc(NC(=O)CN(C)C(=O)c2ccccc2OCc2cccc(C)c2)cc1OCC	?	2.9µM*	?	-12%	?	i
Cc1c2cnn(CC(=O)NCc3ccc(F)cc3)c(=O)c2c(C)n1Cc1cccc(Cl)c1	4.1µM*	?	4.1µM*	nt	nt	?
SMILES	DT40 TDP1 no CPT	KB-V1 cytotox	TDP1 cell CPT	HT1080-NT tox	HT1080 IDH1KD tx	KB-3-1 tox
COc1cc(CCC(=O)OCC(=O)Nc2ccc3c(c2)OCO3)cc(OC)c1OC	15%	i	4%	1%	8%	i
CCc1nc2ccc(C(=O)Nc3cccc(NS(C)(=O)=O)c3)cn2c1N(CC)Cc1cccc(Br)c1	16µM*	?	?	23µM*	?	?
Cc1nnc(SCC2CCCO2)n1-c1ccccc1 (configuration not stated)	1%	i	7%	6%	-5%	i
COc1ccc(OC)c(NC(=O)CSc2nc3ccccc3c(=O)n2CCC(=O)NC2CCCCC2)c1	-6%	i	-7%	nt	nt	i
COC(=O)c1cccc(N2C(=O)C[C@](Sc3ccc(C)cc3)(C(=O)OC)[C@H]2c2ccccc2)c1	23µM*	?	?	?	?	i
Cc1ccc(N(C)C(=O)CC(C)S(=O)(=O)c2ccc3c(c2)NC(=O)CO3)cc1 (configuration not stated)	?	i	-7%	-1%	1%	i
COCC(=O)Nc1cc(C(=O)N2CCCOc3c(cccc3OC)C2)c2c(c1)nc(C1CCC1)n2C	-15%	nt	15%	nt	nt	nt
COCCNC(=O)c1cccc2c(-c3cccc(C(N)=O)c3)coc12	?	i	?	5%	1%	i
O=C(Nc1ccc(OCc2cc(=O)n3ccsc3n2)cc1)c1ccc(F)cc1	4%	?	3%	nt	nt	i
CCCC(=O)N1CCN(c2nc3ccc(F)cc3s2)CC1	12µM*	nt	15µM*	nt	nt	nt
